Screening data as filed in PubChem.
Only some compounds are listed: those with a hit (about 3.9% of all), similar ones and a draw of the others.
HT1080NT lethal: kills 2HG-producing HT-1080-NT fibrosarcoma cells; HT-1080-NT fibrosarcoma viability, CellTiter-Glo ATP luminescence, 48 h; Potency, µM (doses to about 46.1 µM), inactives show at the highest dose activity, negative = less viability, hits mostly cytotoxic; actives 1.6% (n = 360,000);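 also: NT is the 2HG producing partner of a matched IDH1 knockdown line; 0% = DMSO-treated cells and -100% = media-only wells without cells; nearly all actives have a fitted effect of over 55% in size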
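Luminescent CellTiter-Glo readout after 48 hours of compound exposure at 37 degrees C defined viability of HT-1080-NT cells. Activity was normalized to DMSO wells and cell-free media wells; concentration-response curves were fitted and assigned curve classes.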
TGFb inhibitor: blocks TGF-b signaling; HepG2 CAGA-GFP TGF-b/SMAD3 reporter, GFP fluorescence, 18 h; TGF-beta stimulated, 500 pg/mL final; actives 1.2% (n = 410,000); Potency, µM (highest dose often 46.1 µM), inactives show top-dose activity, negative = inhibition, hits mostly inhibitors; AID 588855; also: % is scaled to controls: 0 for no effect and ±100 for the full control effect; nearly all actives have a fitted effect of over 65% in size
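First, reporter cells (HEPG2 CAGA-GFP) rested 2 h at 37 degrees C. Next, compounds were pinned in and TGF-beta added to 500 pg/mL final. After 18 h, GFP was imaged per cell and summed per well.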
HT1080 IDH1KD tx: kills HT-1080 cells with IDH1 knockdown | HT-1080 IDH1 knockdown viability, ATP luminescence, 48 h | Potency, µM (series often up to 46.1 µM), for the others: top-dose activity, negative = toxicity, hits mostly cytotoxic | actives 2% (n = 360,000) | AID 686971;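 also: 0% = DMSO wells and -100% = cell-free medium wells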
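Knockdown cells (IDH1KD HT-1080) received compounds 2 h after plating at 750 cells/well and were kept 48 h at 37 °C in 5% FBS RPMI. A CellTiter-Glo luminescence read gave % activity for curve fitting.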
HepG2 tox: HepG2 cytotoxicity, counter-screen for TGF-b inhibitors | HepG2 CAGA-GFP viability, ATP luminescence, 18 h | Potency, µM (series often up to 46.1 µM), without a hit: at the top dose activity change, negative = cytotoxicity, most hits filed as cytotoxic | actives 0.76% (n = 410,000)
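CellTiter-Glo luminescence gave cytotoxicity after 18 hours at 37 degrees C. The cells were HepG2 CAGA-GFP in 1% FBS DMEM, stimulated with 500 pg/mL TGF-beta after compound addition. %Activity was normalised to no-cell wells (complete cell-killing) and DMSO (no toxicity), and curves were fitted and classified.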
ATXN2 expr inh: ATXN2 expression inhibition | HEK-293 ATXN2-luciferase reporter, luminescence, 24 h | Potency, µM (top dose mostly 57 µM), for inactives: at the highest dose activity change, negative = inhibition, most hits filed as inhibitors | actives 0.72% (n = 360,000) | AID 1745845; also: % is scaled to controls: 0 for no effect and ±100 for the full control effect; nearly all actives have a fitted effect of over 55% in size
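qHTS (up to 57 uM final) was run with 24 h compound exposure of reporter cells at 37 °C. Each well was multiplexed: SteadyGlo luminescence measured ATXN2-luciferase expression after a fluorogenic Gly-Phe-AFC viability readout (25 uM final).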
S2 tox: viability counter-screen for ATXN expression inhibitors; AID 651635; Potency, µM (titrated, usually from 56.7 µM), hits mostly cytotoxic; actives 0.49% (n = 400,000); S2 cells (HEK-293 line with an ATXN2-luciferase reporter) viability, CellTiter-Fluor protease fluorescence, 24 h; also: nearly all actives have a fitted effect of over 40% in size
An asterisk follows results filed as active; i = inactive; ? = inconclusive; . = no result given. Calls follow the shape of the dose curve; as a rule, active = well fitted curve in the direction sought with a large enough effect; inconclusive = small, poorly fitted or top-dose-only effect, or another doubt; inactive = no such curve, though single readings can be large; an effect the other way counts as inactive or inconclusive. Potency is read from the fitted curve at half-maximal effect.

SMILES	HT1080NT lethal	TGFb inhibitor	HT1080 IDH1KD tx	HepG2 tox	ATXN2 expr inh	S2 tox
COc1ccc(N/C(N)=N/c2nc(C)cc(=O)[nH]2)cc1	9%	8%	16%	3%	-9%	i
COc1ccc(-c2cccc3c2OC(CNC(=O)c2ccc4c(c2)OCO4)C3)nn1 (stereo not given)	.	.	.	.	.	i
CCCCCC1CCC(C(=O)NNC(=S)NCC)CC1 (stereo not given)	6.3µM*	-1%	3.2µM*	2%	-9%	i
CCC(Sc1ncc(S(=O)(=O)c2ccc(Cl)cc2)c(=O)[nH]1)C(=O)Nc1ccc(OC)cc1 (stereo not given)	.	2%	.	6%	5%	i
COc1cc(/C=C/c2cc[n+](C)cc2)ccc1OCC(=O)Nc1ccc(Cl)c(Cl)c1	?	?	23µM*	-6%	-12%	i
CCN(CC)/[N+]([O-])=N/OCOC(=O)C(C)c1ccc(CC(C)C)cc1 (stereo not given)	.	-12%	.	-9%	.	.
O=C(Oc1c(-c2ccccc2)oc2ccccc2c1=O)c1ccccc1	-22%	?	-26%	-13%	0%	i
Cc1cc(N2CCC(C(=O)Nc3ccc(F)cc3F)CC2)n2nc(C)c(-c3ccc(Cl)cc3)c2n1	.	2%	.	-2%	-2%	?
CCc1oc(C(=O)OC)cc1CSC(=N)N	-1%	0%	-6%	16µM*	18%	i
CNc1nc(SCc2ccc(C)cc2)nc2c1CCCC2	?	16µM*	?	-4%	-12%	i
CCOc1ccc(Oc2nc(NCC(C)C)nc(NC(C)(C)C)n2)nn1	.	0%	.	-30%	.	.
CC(C)=CCC/C(C)=C/CNC(=O)C[C@H]1C[C@H](C(=O)N(C(C)C)C(C)C)[C@@]2(C)c3[nH]c4cc(-c5ccco5)ccc4c3CCN2C1=O	?	13µM*	?	-46%	?	?
CC(=O)c1cccc(NC(=O)c2nc3ccccc3nc2N2CCCCC2)c1	.	17%	.	-23%	11%	i
Cc1cccc2c1CC[C@H](CN1CCC(c3c(Cl)cccc3Cl)CC1)C[C@@H]2O	.	.	.	.	-24%	.
CCc1ccc2oc(C(=O)N3CCN(c4ccccc4OC)CC3)cc(=O)c2c1	?	?	13µM*	-24%	-35%	i
CCNC(=S)Nc1cc(C)ccn1	-3%	-14%	2%	1µM*	7%	i
Fc1ccc2[nH]c3c(N4CCN(c5ccccc5)CC4)ncnc3c2c1	?	?	21µM*	-35%	?	?
CN1CCN(CCCNC(=O)c2ccc3c(Cl)c4c(nc3c2)CCCC4)CC1	?	11µM*	-25%	-44%	.	i
CN(Cc1ccco1)C(=O)c1cc(NC(=O)C2CCC2)c2c(c1)nc(-c1ccncc1)n2C	.	.	.	.	.	i
Cc1cccc(N2CCN(C(=O)NC3CCCCC3)CC2C)c1 (stereo not given)	0%	-1%	15%	-10%	22µM*	?
COc1ccc(C2C(=O)N(C3CCCCC3)CC(=O)N2CCc2ccc(C)cc2)cc1OC (stereo not given)	.	-1%	.	-19%	3%	i
Fc1ccc(N/N=C/c2cccnc2)c(F)c1	?	2%	15µM*	-1%	-3%	i
Cc1ccc(COc2ccc(/C=N/NC(=O)c3nnn(-c4nonc4N)c3COc3ccc(F)cc3)cc2)cc1	8%	-7%	9%	-1%	4%	i
O=C(Nc1nnc(-c2ccc3c(c2)CCCC3)o1)c1ccc(Cl)cc1Cl	?	?	-29%	-4%	?	40µM*
CC1(C(=O)NCC2CC2)Cc2c(-c3cccc(C(N)=O)c3)ccnc2O1 (stereo not given)	-16%	11%	0%	-2%	9%	i
SMILES	HT1080NT lethal	TGFb inhibitor	HT1080 IDH1KD tx	HepG2 tox	ATXN2 expr inh	S2 tox
Cc1cccc2c1-c1sc(C(=O)NCCCN3CCCC(C)C3)cc1CO2 (stereo not given)	21µM*	?	21µM*	-100%	35µM*	?
Cc1ccc(NC(=O)c2ccc(NCCN)c([N+](=O)[O-])c2)cc1Cl	0%	?	-2%	18µM*	8%	i
Cc1ccc(CC(=O)Nc2cc(C)ccn2)cc1	-3%	-11%	-8%	-5%	8%	i
Cc1ccc(C2NC(=O)c3ccccc3N2)c(C)c1 (stereo not given)	7.3µM*	-12%	18µM*	-3%	-9%	?
O=C(NC1CC1)c1cc(-c2ccc(Br)cc2)nc2ccccc12	6%	-1%	0%	-16%	.	.
CC(C)[C@H](O)C(=O)N[C@@H](C)C(=O)N[C@@H]1C(=O)N(C)CCc2ccccc21	.	.	.	.	23%	.
CC(O)CC(C(=O)NNc1ccccc1)C(=O)NNc1ccccc1 (stereo not given)	1.3µM*	0%	2.3µM*	-48%	?	i
CCC(C)N(C(=O)CSc1nc(C)nc2ccccc12)C1CCS(=O)(=O)C1 (stereo not given)	2%	-21%	2%	1%	5%	?
Cc1cc(C)nc(NS(=O)(=O)c2ccc(NC(=O)C3COc4ccccc4O3)cc2)n1 (stereo not given)	-7%	-11%	-4%	-3%	-17%	i
Cc1cccc(NC(=O)CSc2cn(CC(=O)N3CCOCC3)c3ccccc23)c1C	.	-1%	.	1%	.	.
CCN(CC)C1Oc2cc3c(cc2C(c2cccc(OC)c2O)C1C)OCO3 (stereo not given)	?	?	?	-3%	-24%	?
CCOC(=O)c1c(C)n(-c2ccc(C)cc2)c2ccc(O)c(CN(C)C)c12	16µM*	?	16µM*	-53%	?	?
CC(NC(=O)CCl)c1ccc(Cl)c(Cl)c1 (stereo not given)	?	?	16µM*	18µM*	?	?
C=CCn1c(CNc2ccccc2)nnc1SCC(=O)N/N=C/c1ccc(O)cc1O	?	-6%	?	-11%	?	i
COc1cc(=O)n2c(c1C(=O)N(C)Cc1nonc1C)CCN(CC1CC=CCC1)CC2 (stereo not given)	.	.	.	.	.	i
COc1cc2oc(=O)c(CC(=O)NCCc3ccccc3F)c(C)c2cc1OC	.	?	.	-2%	-5%	i
CCc1ccc(S(=O)(=O)/N=C2\C=C(Nc3ccc(O)cc3)C(=O)c3ccccc32)cc1	2.9µM*	0.89µM*	2.9µM*	1.1µM*	3.5µM*	7.1µM*
O=C(Nc1ccc(N2CCOCC2)c(Cl)c1)c1c(F)c(F)c(F)c(F)c1F	-20%	-4%	-11%	0%	13µM*	i
